Experimental findings from PubChem BioAssay (NCI) are described below.

This is part of a sample that, as a whole, favours compounds with a hit. Of some 79,000 tested, about 15% had one in any assay. Values without a mark were called inactive. The source made the active and inactive calls. Cut-off read from the data, not from the text of the source: active = growth inhibition above about 70%; inactive = the rest.

Assay [1] can be described thus: NCI Yeast Anticancer Drug Screen. Data for the rad50 strain (AID 155).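 Note: 0% = growth of vehicle-only cultures of the same strain.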 The settings on record: S. cerevisiae rad50 strain growth inhibition; at 50.0 µM; hits give high values. Summed up:
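Cells are treated with compound, grown, and their growth is then scored against vehicle-only cultures of the same repair-deficient yeast strain.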

The nature of assay [2]: NCI Yeast Anticancer Drug Screen. Data for the mec2-1 strain (AID 157). The following applies: S. cerevisiae mec2-1 strain, hits give high values. In outline:
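Vehicle-treated cultures served as reference for growth inhibition of compound-exposed mec2-1 yeast.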

Assay [3] is described as follows: NCI Yeast Anticancer Drug Screen. Data for the sgs1 mgt1 strain (AID 161).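 Note: 0% = growth of cultures given vehicle only.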 The settings on record: S. cerevisiae sgs1 mgt1 strain, hits give high values. In outline: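 Genetically altered yeast, compound exposure, growth inhibition relative to vehicle.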
A short description of assay [4]: NCI Yeast Anticancer Drug Screen. Data for the bub3 strain (AID 167). The settings on record: S. cerevisiae bub3 mutant strain, hits give high values. In outline: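 Part of a panel of yeast mutants defective in DNA damage repair or cell cycle regulation. Each strain is grown with compound, and inhibition is calculated relative to solvent-treated cultures.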
A short description of assay [5]: NCI Yeast Anticancer Drug Screen. Data for the mlh1 rad18 strain (AID 175). The following applies: S. cerevisiae mlh1 rad18 strain growth inhibition, hits give high values. Summed up: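 Vehicle-treated cultures served as the reference for growth inhibition in a yeast strain carrying DNA damage repair alterations exposed to each compound.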
Assay [6] can be described thus: NCI Yeast Anticancer Drug Screen. Data for the cln2 rad14 strain (AID 165).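 Note: 0% = growth equal to vehicle treated cultures.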 The following applies: S. cerevisiae cln2 rad14 strain, hits give high values. In outline: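 Each compound was tested on cln2 rad14 yeast. Inhibition of growth was calculated against vehicle-exposed controls.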
[7] abbreviates: at 5.0 µM (retest, dose inferred, filed as 0.5).
Setting [8] is: at 50.0 µM (retest, dose inferred, filed as 5.0).

As to `CSCCC(N)P(C)(=O)O` (centres undefined), the growth inhibition was -16.4% in assay [1]; -37.5% in assay [2] (at 50.0 µM); -15.7% in assay [3] (at 50.0 µM); -46.1% in assay [4] (at 50.0 µM); -17.5% in assay [5] (at 50.0 µM).
In the case of `CC(C)CCN(CCC(C)C)CC(O)c1ccc(Br)cc1` (centres undefined), the growth inhibition in assay [1] was 5.1%; in assay [2] (at 50.0 µM), -13.1%; in assay [3] (at 50.0 µM) it was 6.1%; in assay [4] (at 50.0 µM), -15.6%; in assay [5] (at 50.0 µM), 0.35%.
In the case of `Cc1cc(Cl)ccc1NC(=O)/C(CC(=O)CC(c1ccccc1)c1c(O)c2ccccc2oc1=O)=N\O` (centres undefined), the growth inhibition was -14.9% in assay [1]; -8.4% in assay [2] (at 50.0 µM); 3.05% in assay [3] (at 50.0 µM); -29.1% in assay [4] (at 50.0 µM); -5.8% in assay [5] (at 50.0 µM).
For the compound `O=c1cc(O)c2ccccc2o1`, the growth inhibition was 26.1% in assay [1]; -1.55% in assay [2] (at 50.0 µM); -4.1% in assay [3] (at 50.0 µM); 15.6% in assay [6] (at 50.0 µM); -10.2% in assay [4] (at 50.0 µM); 14.3% in assay [5] (at 50.0 µM).
With `O=c1c2cc(Br)ccc2[nH]c(=S)n1-c1ccc(Br)cc1`, the growth inhibition in assay [1] is 9.95%; in assay [2] (at 50.0 µM), -7.2%; in assay [3] (at 50.0 µM), 15.2%; in assay [6] (at 50.0 µM) it was 18%; in assay [4] (at 50.0 µM), 35.5%; in assay [5] (at 50.0 µM), 12.2%.
Regarding `O=C1CC2OCC=C3CN4CCC56c7ccccc7N1C5C2C3CC46` (centres undefined), the growth inhibition in assay [1] was 9.65%; in assay [2] (at 50.0 µM) it was 2.3%; in assay [3] (at 50.0 µM) it was 4.15%; in assay [4] (at 50.0 µM), 8.9%; in assay [5] (at 50.0 µM), -9.25%.
`O=[N+]([O-])CCCl`: the growth inhibition in assay [1] was 3.8%; in assay [2] (at 50.0 µM) it was 2.1%; in assay [3] (at 50.0 µM), -3.4%; in assay [6] (at 50.0 µM), 3.9%; in assay [4] (at 50.0 µM) it was 3.95%; in assay [5] (at 50.0 µM) it was -3.9%.
Take `CCN1CN(c2ccccc2)C2(CCN(CC(CC3OCCO3)c3ccc(F)cc3)CC2)C1=O` (centres undefined): the growth inhibition in assay [1] is 28.5%; in assay [2] (at 50.0 µM) it was 32.2%; in assay [3] (at 50.0 µM), 51.9%; in assay [6] (at 50.0 µM), 13.6%; in assay [5] (at 50.0 µM), 44.6%.
For `O=C(O)c1cc(C(=O)O)cc(S(=O)(=O)F)c1`, the growth inhibition was 13.5% in assay [1]; 3.75% in assay [2] (at 50.0 µM); 19.6% in assay [3] (at 50.0 µM); -4.05% in assay [4] (at 50.0 µM); 7.5% in assay [5] (at 50.0 µM).
Turning to `O=CNNC(=O)C(Cl)Cl`, the growth inhibition in assay [1] is 4.25%; in assay [2] (at 50.0 µM) it was -11.9%; in assay [3] (at 50.0 µM), -10.1%; in assay [6] (at 50.0 µM) it was -31.3%; in assay [4] (at 50.0 µM), -3.45%; in assay [5] (at 50.0 µM), 8.9%.
As to `O=C(O)C(Cl)(Cl)Cl`, the growth inhibition was -0.6% in assay [1]; -22.6% in assay [2] (at 50.0 µM); -15.8% in assay [3] (at 50.0 µM); -17.4% in assay [4] (at 50.0 µM); 21.1% in assay [5] (at 50.0 µM).
Turning to `Cc1ccc(-n2cnc3c(N(CCCl)CCCl)ncnc32)cc1`, the growth inhibition was 10.3% in assay [1]; 0.55% in assay [2] (at 50.0 µM); -1.45% in assay [3] (at 50.0 µM); 5.55% in assay [6] (at 50.0 µM); -3.15% in assay [5] (at 50.0 µM).
As for `FC(F)(F)C1(F)N(Cc2ccccc2)C1(F)C(F)(F)F` (centres undefined), the growth inhibition in assay [1] is 9.1%; in assay [2] (at 50.0 µM), -7.5%; in assay [3] (at 50.0 µM), -10.3%; in assay [6] (at 50.0 µM), -6.65%; in assay [4] (at 50.0 µM), 7%; in assay [5] (at 50.0 µM), -9.95%.
As to `C(#Cc1ccccc1)c1ccccc1.[C-]#[O+].[C-]#[O+].[C-]#[O+].[C-]#[O+].[C-]#[O+].[C-]#[O+].[Co].[Co]`, the growth inhibition in assay [1] was 42.4%; in assay [2] (at 50.0 µM), 28.1%; in assay [3] (at 50.0 µM) it was 42.4%; in assay [6] (at 50.0 µM) it was -3.55%; in assay [4] (at 50.0 µM), 5.2%; in assay [5] (at 50.0 µM), 53.2%.
As for `Nc1ccncc1`, the growth inhibition in assay [1] was 4.35%; in assay [2] (at 50.0 µM), -5.45%; in assay [3] (at 50.0 µM), 10%; in assay [6] (at 50.0 µM), 10.9%; in assay [4] (at 50.0 µM), -2.55%; in assay [5] (at 50.0 µM) it was 4.45%.
With `CCOC(=O)C1(C#N)C(C#N)(C#N)C12CCCCC2` (centres undefined) (tested in a mixture with another compound), the growth inhibition was 36.5% in assay [1]; 10.1% in assay [2] (at 50.0 µM); 56% in assay [3] (at 50.0 µM); 4.9% in assay [6] (at 50.0 µM); 33.8% in assay [4] (at 50.0 µM); 23.2% in assay [5] (at 50.0 µM).
For the compound `COc1ccc([N+](=O)[O-])cc1CNCCCl`, the growth inhibition in assay [1] is -2.75%; in assay [2] (at 50.0 µM), 24.6%; in assay [3] (at 50.0 µM) it was 36.5%; in assay [6] (at 50.0 µM), -14.8%; in assay [4] (at 50.0 µM), 20.1%; in assay [5] (at 50.0 µM), 19.4%.
As to `COc1ccc2c(c1O)[C@@]13CCN(C)[C@@H](C2)[C@H]1CC(C)C(=O)C3` (some centres undefined), the growth inhibition is 5.65% in assay [1]; -30.6% in assay [2] (at 50.0 µM); 8.55% in assay [3] (at 50.0 µM); 17.2% in assay [6] (at 50.0 µM); -2.5% in assay [5] (at 50.0 µM).
Consider `CN(C)CCc1ccc(Cl)cc1Cl`, for which the growth inhibition in assay [1] was 11.1%; in assay [2] (at 50.0 µM), 14.3%; in assay [6] (at 50.0 µM), 6.6%; in assay [4] (at 50.0 µM), 3.75%; in assay [5] (at 50.0 µM), 22.4%.
`CC(=O)OC1(C)CC(C)C(=O)C(C(O)CC2CC(=O)NC(=O)C2)C1` (centres undefined): the growth inhibition in assay [2] (at 50.0 µM) is 94.3% (active); in assay [3] (at 50.0 µM) it was 93.7% (active); in assay [6] (at 50.0 µM), 92.2% (active); in assay [4] (at 50.0 µM) it was 93.3% (active); in assay [5] (at 50.0 µM), 92.3% (active).
For the compound `COC1CC(OC2C(C)OC(OC3C(C)OC(OC4CCC5(C)C(=CCC6(O)C5CC(OC(=O)c5ccc(O)cc5)C5(C)C(O)(C(C)=O)CCC65O)C4)CC3OC)CC2OC)OC(C)C1O` (centres undefined) (tested in a mixture with another compound), the growth inhibition in assay [2] (setting [7]) is 8%; in assay [2] (setting [8]) it was 82% (active); in assay [2] (at 50.0 µM), 39.1%; in assay [3] (setting [7]), 1%; in assay [3] (setting [8]), 89% (active); in assay [3] (at 50.0 µM), 68.7%. The growth inhibition in assay [6] (setting [7]) was -7%; in assay [6] (setting [8]) it was 49%; in assay [6] (at 50.0 µM), 48.6%; in assay [4] (setting [7]) it was 6%; in assay [4] (setting [8]) it was 74% (active); in assay [4] (at 50.0 µM), 60.5%. Besides, the growth inhibition was -3% in assay [5] (setting [7]), 83% (active) in assay [5] (setting [8]) and 55.1% in assay [5] (at 50.0 µM).
